Compounds with a hit are over-represented: about 1.8% of the library has one in this group of screens.
TLR9-MyD88 inh: blocks human TLR9 binding to MyD88. Q9NR96+Q99836. 340,000 tested, 0.21% active. inhibition, % at 4.98 µM. CHO BLA complementation TLR9-MyD88, CCF4 FRET ratio. AID 504734;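 active means inhibition above the mean over all tested compounds plus 3 SD, cut at about 21% in these data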;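 further: 0% = DMSO only wells and 100% = clavulanate BLA inhibitor control wells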
TLR4-MyD88 BLA: blocks binding of human TLR4 to MyD88; O00206+Q99836; HeLa CL3-4 TLR4/MyD88 BLA complementation, FRET ratio; inhibition, % at 8.4 µM; 200,000 tested, 0.18% active; AID 861; in the data active means inhibition above about 25%;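 further: 0% = vehicle and 100% = reference inhibitor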
NOD2 RIPK2 PPI: blocks binding of human NOD2 to RIPK2 | O43353 | CHO BLA complementation NOD2-RIPK2, CCF4 ratio | inhibition, % at 4.98 µM | 360,000 tested, 0.38% active | AID 624267; in the data active means inhibition above about 21%;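 further: 0% = vehicle only and 100% = reference blocker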
Mcl-1 Bim block: disrupts Bim peptide binding to human Mcl-1; AID 1009; inhibition, % at 10 µM; 190,000 tested, 0.1% active; Bead-based flow cytometry, Bim peptide-Mcl-1 binding; in the data active means inhibition above about 40%;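 further: 0% = no compound tracer wells and 100% = peptide blocker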
Mcl1 Noxa PPI: disrupts binding of human Mcl-1 to Noxa peptide | Q07820 | TR-FRET Mcl-1/Noxa peptide binding, 2 h | inhibition, % at 21.7 µM | 220,000 tested, 1.5% active;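 active means compounds that cut the protein-peptide binding signal by more than 50% relative to plate controls in a single-dose test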;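 further: His-tagged Mcl-1 with rhodamine Noxa BH3 peptide and terbium anti-His antibody; 0% = Mcl-1 plus Noxa peptide wells and 100% = peptide-only wells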
Mcl1 Bid PPI: Mcl-1/Bid interaction inhibition. Q07820. TR-FRET Mcl-1/Bid-Dy647 peptide binding, 1536-well. inhibition, % at 21.7 µM. 220,000 tested, 0.97% active;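 active means compounds that cut the binding signal by more than half at the single screening dose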;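 further: His-tagged Mcl-1 with europium anti-His antibody binding Bid BH3 peptide; 0% = Mcl-1 plus peptide wells and 100% = peptide-only wells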
* hit, by the source's call; x = no result given.

SMILES	TLR9-MyD88 inh	TLR4-MyD88 BLA	NOD2 RIPK2 PPI	Mcl-1 Bim block	Mcl1 Noxa PPI	Mcl1 Bid PPI
COc1ccc2c(c1)CC/C(=C\Nc1ccc3c(c1)OCO3)C2=O	4	-2	1	-4	73*	-9
Cc1ccc(-n2c(=O)c3cc4c(=O)n(-c5ccc(C)c(C)c5)c(=O)c4c(C(=O)c4ccc(C(=O)O)cc4)c3c2=O)cc1C	-9	x	-26	x	95*	102*
Cc1cc(C(=O)OCC(=O)c2ccc3c(c2)OCCO3)c(C)o1	6	5	-5	0	16	8
COc1ccc(CC(=O)n2[nH]c(=O)ccc2=O)cc1OC	x	x	-10	x	75*	-7
Cc1nc2ccccc2c2oc(C(=O)NC3CC3)cc12	-15	-10	3	4	3	-2
CCCCC1(CO)C(=O)N(c2ccccc2)N(c2ccccc2)C1=O	5	x	-4	x	-13	28
CNc1ccc(/C=C(\CCC(=O)O)c2nc3ccccc3s2)cc1[N+](=O)[O-]	3	-5	-6	-2	34	-80
O=C1c2cccc3c([N+](=O)[O-])ccc(c23)C(=O)N1CCc1ccccn1	-7	x	12	x	-2	-29
CC1(C)CC(CC(=O)O)(c2ccccc2)CCO1 (stereo not drawn)	-9	5	3	0	-19	66*
O=C(Nc1ccc(N2CCOCC2)cc1)c1ccc2nc(-c3ccco3)c(-c3ccco3)nc2c1	-5	5	-8	1	33	-12
CCC(/C=C1\Sc2ccc(OC)cc2N1CCO)=C\c1sc2ccc(OC)cc2[n+]1CCO	0	-14	-9	42*	-97	-94
O=C(NC(=S)NCCC1=CCCCC1)c1ccccc1Br	-11	7	-4	-5	68*	-53
CC(=O)c1sc2nc(-c3cccs3)ccc2c1N	5	5	-1	-4	74*	-59
O=C(Nc1ccccn1)C1CCCN1S(=O)(=O)c1ccc(Cl)cc1 (stereo not drawn)	-2	x	-10	x	x	x
Cc1ccc([N+](=O)[O-])cc1N=Nc1c(-c2ccc([N+](=O)[O-])cc2)[nH]n(C(N)=S)c1=O	8	7	-1	0	111*	68*
Cc1ccccc1N/C(=C(/C(Cl)=C(Cl)Cl)[N+](=O)[O-])n1nnc2ccccc21	11	-4	2	0	38	54*
Cc1ccc(/C=C(\CCC(=O)O)c2nc3ccccc3s2)cc1[N+](=O)[O-]	-5	7	-12	-4	27	4
COc1ccc(S(=O)(=O)Nc2ccc(O)c3ccccc23)cc1	5	-2	-1	-10	66*	-7
CN(Cc1cnn(Cc2ccccc2)c1)C(=O)CN=C1NS(=O)(=O)c2ccccc21	-1	x	-9	x	x	x
CCOC(=O)Cc1csc(NC(=O)c2sc3nc4c(C)cc(C)cc4cc3c2N)n1	4	6	0	-4	64*	27
CCOC(=O)CSc1nc(N)c(C#N)c(-c2ccc(OCC)cc2)c1C#N	-1	0	-7	-1	-113	-24
Fc1ccccc1NC(=S)N1CCN(Cc2ccc3c(c2)OCO3)CC1	3	11	-10	0	4	92*
CC1=Nc2ccc(C)cc2/C1=C/c1c(N)n2c(S(=O)(=O)C(C)C)nsc2nc1=O	-9	-8	3	-2	81*	17
CC1CCCCN1S(=O)(=O)c1ccc(S(=O)(=O)N2CCN(C)CC2)cc1 (stereo not drawn)	-19	x	0	x	x	x
CC(C)OC(=O)CC(=O)c1sc2nc3c(cc2c1N)CN(C)CC3	x	-3	x	6	57*	-16
SMILES	TLR9-MyD88 inh	TLR4-MyD88 BLA	NOD2 RIPK2 PPI	Mcl-1 Bim block	Mcl1 Noxa PPI	Mcl1 Bid PPI
CC1(C)CC(=O)C(C=Nc2cccc(/N=C/C3=C(O)CC(C)(C)CC3=O)n2)=C(O)C1	x	-2	x	-2	85*	-19
O=C(Nc1cc2cccc([N+](=O)[O-])c2oc1=O)c1cccs1	9	-12	-9	0	62*	-30
CN(C)c1ccc(N=c2sc3ccccc3n2C)cc1	-10	2	0	1	101*	33
O=C(NCCOc1ccccc1)C1C(=O)Nc2ccccc2C(=O)N1C1CCCCC1 (stereo not drawn)	x	x	-5	x	x	x
CC1(C)CN(c2ccccc2)C(=O)[C@H]1CC(=O)Nc1ccccc1	-6	x	-6	x	x	x
COc1ccc2cc(C3CC(c4cccs4)=NN3C(C)=O)c(Cl)nc2c1 (stereo not drawn)	-4	x	-3	x	15	54*
CSc1nc2ccc3nc(NC(=O)c4cccs4)sc3c2s1	-3	-8	-6	-15	30	66*
CCn1c(-c2cccc(Br)c2)n[nH]c1=S	-2	4	2	-7	45	97*
CCOCCCN(Cc1cc2cc(C)cc(C)c2[nH]c1=O)C(=O)N(CC)CC	3	-7	-1	-3	16	14
CC(=O)NCC(=O)OC(C)C(=O)Nc1ccc(C(C)=O)cc1 (stereo not drawn)	8	-14	5	-2	25	-10
COc1cccc(N2CCN(CC(=O)Nc3ccc(SC(F)F)cc3)CC2)c1	1	-4	3	4	27	-33
CCOc1ccc(NC(=O)c2cc3c(C)nc4ccccc4c3o2)cc1	4	-6	-1	1	42	52*
S=c1nc(-c2cccc(Cl)c2)[nH][nH]1	-4	5	0	-5	35	-28
O=S(=O)(Nc1ccc(F)cc1)c1cccc2nsnc12	-4	x	2	x	x	x
O=C(c1cccc(C(=O)N2CCN(c3ncccn3)CC2)c1)N1CCN(c2ncccn2)CC1	5	-3	-3	-6	-15	-10
COCCNC(=O)CC(NS(=O)(=O)c1ccc(C)cc1)c1ccco1 (stereo not drawn)	10	-13	-3	-1	3	-14
O=C(Nc1ccccc1)c1cc(C2CCCCN2C(=O)OCCF)on1 (stereo not drawn)	x	x	-3	x	x	x
CN(CC(=O)Nc1cccnc1)S(=O)(=O)c1ccccc1	-1	7	-1	-2	-1	64*
COc1ccc(C)cc1NC(=O)c1cc(S(=O)(=O)N2CCCCC2)ccc1N1CCOCC1	1	x	-19	x	x	x
O=C1CCCC2=C1C(c1ccc(Br)cc1)c1c([nH]c(=S)[nH]c1=O)N2 (stereo not drawn)	-1	0	-4	-4	53*	-7
Cc1ccccc1OCCNC(=O)CNC(=O)c1ccccc1O	-8	-7	2	-4	x	82*
O=C(O)c1c2c(nc3ccccc13)/C(=C/c1ccc(O)cc1)CC2	9	23	-2	2	55*	-19
COc1cccc(N2CCN(CC(=O)NC(=O)NCc3ccco3)CC2)c1	4	-17	-9	1	62*	-50

Compound activity from PubChem BioAssay.
